Several values for one entry are separate records, joined by “and”; a condition that tells them apart may be missing. Equal entries are not always repeated. The campaign covered roughly 5,500 compounds. About 2,000 (36%) were called active. Roughly 18% stayed inconclusive and do not appear here. Rule as the data show it: active = normalized growth mostly below about 0.91 (no sharp cut-off); inconclusive = no clear call, values can overlap the other calls; inactive = mostly above about 0.92. The list shows a part of the results.
Assay: chemical genetic growth profiling, strain panel (AID 1159580);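 also: tested at 20 µM; growth read once vehicle control cultures reached saturation at 30 °C; 1 = growth at the plate median or of vehicle wells; lower values mean less growth of the strain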
Conditions: S. cerevisiae deletion strains, growth OD

Measured: normalized growth

C[C@H]1[C@H](C)CC[C@]2(CO)CC[C@]3(C)C(=CCC4[C@@]5(C)CC[C@H](O)C(C)(C)C5CC[C@]43C)[C@H]12 (some centres not stated)
inactive: locus YAL021C, strain ccr4, hits give low values 1.02 | locus YAL026C, strain drs2, hits give low values 0.981 | locus YAL030W, strain snc1, hits give low values 0.997 | locus YBL061C, strain skt5, hits give low values 0.994 | locus YBR009C, strain hhf1, hits give low values 1.01 | locus YBR021W, strain FUR4, hits give low values 1.01 | locus YBR023C, strain chs3, hits give low values 0.995 | locus YBR171W, strain sec66, hits give low values 0.989 | locus YBR229C, strain ROT2, hits give low values 1.02 | locus YBR231C, strain swc5, hits give low values 0.996 | locus YBR279W, strain paf1, hits give low values 0.991 | locus YCL011C, strain gbp2, hits give low values 0.994 | locus YCL016C, strain dcc1, hits give low values 1.01 | locus YCL029C, strain bik1, hits give low values 1.06 | locus YCL061C, strain MRC1, hits give low values 1 | locus YCL069W, strain vba3, hits give low values 0.998 | locus YCR088W, strain abp1, hits give low values 0.995 | locus YDL005C, strain med2, hits give low values 0.986 | locus YDL035C, strain GPR1, hits give low values 0.994 | locus YDL040C, strain nat1, hits give low values 0.996 | locus YDL074C, strain BRE1, hits give low values 1.03 | locus YDL101C, strain DUN1, hits give low values 1.02 | locus YDL134C, strain PPH21, hits give low values 0.999 | locus YDL185W, strain tfp1, hits give low values 1.03 | locus YDL192W, strain arf1, hits give low values 1.04 | locus YDR001C, strain nth1, hits give low values 1 | locus YDR069C, strain doa4, hits give low values 0.988 | locus YDR101C, strain arx1, hits give low values 1.01 | locus YDR137W, strain rgp1, hits give low values 0.996 | locus YDR159W, strain sac3, hits give low values 1.01 | locus YDR162C, strain NBP2, hits give low values 1.01 | locus YDR195W, strain ref2 0.992 | locus YDR297W, strain sur2, hits give low values 1.01 | locus YDR318W, strain mcm21, hits give low values 1.02 | locus YDR334W, strain swr1, hits give low values 0.992 | locus YDR335W, strain msn5, hits give low values 0.999 | locus YDR388W, hits give low values 1.02 | locus YDR392W, strain spt3, hits give low values 1.03 | locus YDR502C, strain sam2, hits give low values 0.998 | locus YEL003W, strain gim4, hits give low values 1 | locus YEL037C, strain rad23, hits give low values 0.981 | locus YEL061C, strain CIN8 (second series), hits give low values 0.972 | locus YEL061C, strain CIN8, hits give low values 1.01 | locus YER015W, strain faa2, hits give low values 1 | locus YER016W, strain bim1, hits give low values 0.988 | locus YER110C, hits give low values 1.03 | locus YER111C, strain swi4, hits give low values 1.01 | locus YER155C, strain BEM2 (second series), hits give low values 0.995 | locus YER155C, strain BEM2, hits give low values 1.02 | locus YER167W, strain BCK2, hits give low values 0.994 | locus YFR010W, strain ubp6, hits give low values 0.987 | locus YGL078C, strain dbp3, hits give low values 1.01 | locus YGL086W, strain mad1, hits give low values 1.01 | locus YGL167C, strain pmr1, hits give low values 0.996 | locus YGL173C, strain kem1, hits give low values 1 | locus YGL227W, strain vid30, hits give low values 0.999 | locus YGL240W, strain doc1, hits give low values 0.975 | locus YGL248W, strain PDE1, hits give low values 1.01 | locus YGL253W, strain hxk2, hits give low values 0.995 | locus YGR135W, strain pre9, hits give low values 1.01 | locus YGR252W, strain gcn5, hits give low values 1.02 | locus YHR013C, strain ard1, hits give low values 0.982 | locus YHR027C, strain rpn1, hits give low values 1 | locus YHR030C, strain SLT2, hits give low values 1.01 and 1.03 | locus YHR079C, strain IRE1 (second series), hits give low values 1.02 | locus YHR079C, strain IRE1, hits give low values 1.04 | locus YHR094C, strain hxt1, hits give low values 1.03 | locus YHR129C, strain ARP1, hits give low values 1.02 | locus YHR142W, strain chs7, hits give low values 1.01 | locus YHR200W, strain rpn10, hits give low values 1.01 | locus YIL066C, strain RNR3, hits give low values 1.01 | locus YIL073C, strain SPO22, hits give low values 1.05 | locus YIL125W, strain kgd1, hits give low values 1.03 | locus YIR030C, strain dcg1, hits give low values 1.02 | locus YJL092W, strain hpr5, hits give low values 0.995 | locus YJL095W, strain BCK1 (second series), hits give low values 1.01 | locus YJL095W, strain BCK1, hits give low values 1.02 and 0.984 | locus YJL115W, strain asf1, hits give low values 0.991 | locus YJL129C, strain trk1, hits give low values 1 | locus YJL134W, strain LCB3, hits give low values 1.01 | locus YJL154C, strain vps35, hits give low values 0.986 | locus YJL164C, strain tpk1, hits give low values 1.01 | locus YJL166W, strain qcr8, hits give low values 0.994 | locus YJL168C, strain set2, hits give low values 1.02 | locus YJL187C, strain SWE1 (second series), hits give low values 1.02 | locus YJR043C, strain POL32, hits give low values 1 | locus YJR066W, strain TOR1, hits give low values 0.997

Reference: PubChem BioAssay AID1159580 (chemical genetic matrix, 2015)
